Test results reported in the supplement of paper PMC10338343.
± gives the standard deviation. Over roughly 6,600 sequences, “pre-steady-state target cleavage rate” has its median near 0.07; the highest 2% begin near 0.72. The sample holds the highest values, similar sequences and a random draw of the others, so the mix is not that of the screen.

These sequences were tested on MIWI (PIWIL1) piRISC loaded with Kctd7 piRNA (30 nt) (assay: pre-steady-state target cleavage rate (min^-1); MIWI and MILI are mouse PIWI proteins and EfPiwi is from a freshwater sponge; tags in brackets are library labels; higher = faster piRNA-guided slicing of the target). Conditions: guide: Kctd7 piRNA 5'p-UGUUAAUCUCUCAGAGAAGGUGACAGUGAU; auxiliary factor: 500 nM mouse GTSF1.
In short: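 With or without 500 nM GTSF1 partner protein, 1 nM active affinity-purified piRISC carrying one synthetic guide was mixed with 0.1 nM transcribed, DNA-blocked target RNA library in HEPES–potassium acetate buffer at 33 °C for 0–8 or 0–960 min. Uncleaved targets were sequenced and normalised to depth and to weakly complementary targets, three trials were pooled, and k3 was capped at 0.0001 min^-1. The pre-steady-state cleavage rate came from a burst-and-steady-state fit.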

Sequence	pre-steady-state target cleavage rate
UAGACUCUCACCUUCUCUGAGAGAUUAACA	0.431 ± 0.029
UAGUCUGUCACCUUCUCACAGAGAUUAACA	0.0188 ± 0.0059
UAGUCUGUCACCUUCACUGAGAGAUUUUGA	0.176 ± 0.046
UAGUGACUCACCUUCUUUGAGAGAUUAACA	0.196 ± 0.021
UUAACUGUCACCUUCUCUGAGAGAUUAACA	0.581 ± 0.022
UUCACUGUCACCAUCUCUGAGAGAUUAACA	0.738 ± 0.029
UAGUGUGUCACCAUCUCUGAGAGAUUAACA	0.609 ± 0.037
UAGACUGUUCACCUUCUCUGAGAGAUUAACA	0.771 ± 0.043
AACACUCUCACCUUCUCUGAGAGAUUAACA	0.564 ± 0.035
UAGACUGUCACCGUCUCUGAGAGAUUAACA	0.769 ± 0.037
UUCUACUGUCACCUUCUCUGAGAGAUUAACA	0.677 ± 0.038
UUCACUGUCACCUUCUCUGUGAGAUUUACA	0.158 ± 0.027
UUCAGCUGUCACCUUCUCUGAGAGAUUAACA	0.681 ± 0.037
UUCGACUGUCACCUUCUCUGAGAGAUUAACA	0.859 ± 0.06
AACACUGUCAGCUUCUCUGAGAGAUUAACA	0.753 ± 0.039
UACACUGUCACCUUCUCCUGAGAGAUUAACA	0.115 ± 0.043
UAGACUGUACCUUCUCUGAGAGAUUAACA	0.572 ± 0.044
UAGACUGUCACCUUCUCUGAGGAUUAACA	0.00433 ± 0.0033
AUCACUGGCACCUUCUCUGAGAGAUUAACA	0.724 ± 0.17
AUCACUGUCACCUUGUCUGAGAGAUUUACA	0.799 ± 0.14
UAGUGACAGACCCUUCUCUGAGAGAUUAACA	0.0893 ± 0.016
UAGUCUGUCACCUUCUCAGAGAGAUUUUGA	0.0587 ± 0.02
UACACUGUCACCUUGCUCUGAGAGAUUAACA	1.01 ± 0.17

Sequence	pre-steady-state target cleavage rate
UUCACUGUCACCUUCUCUGAGCGAUUAACA	0.13 ± 0.0091
AUCACUUGUCACCUUCUCUGAGAGAUUAACA	0.754 ± 0.12
AUCACUGUACCUUCUCUGAGAGAUUAACA	0.769 ± 0.051
UUCACUGUCACCUCCUCUGAGAGAUUAACA	0.639 ± 0.021
UAGUGACUGCACCUUCUCUGAGAGAUUAACA	0.77 ± 0.05
UAGACUGUCACCUUCUCUGAGAGAUUAACC [g2:g27:cont:t1C]	0.322 ± 0.03
UACAUCUGUCACCUUCUCUGAGAGAUUAACA	0.66 ± 0.027
AUGACUGUCACCUUCUCUGAGAGAUUAAGA	0.205 ± 0.028
UAGUGUCACACCUUCUCUGAGAGAUAUUGA	0.00616 ± 0.0033
AUCACUGUCACCUUCUCUGACAGAUUAUCA	0.0262 ± 0.0092
UACACUGUCAACCUUCUCUGAGAGAUUAACA	0.193 ± 0.016
UACACUGUCACUUUCUCUGAGAGAUUAACA	0.725 ± 0.025
AUCACCUGUCACCUUCUCUGAGAGAUUAACA	0.742 ± 0.05
UAGUGACUCACCUUCUCUGACUGAUUAACA	0.00516 ± 0.0026
UAGUCUGUCACUUUCUCUGAGAGAUUAACA	0.642 ± 0.023
UUCUCUGUCACCUUCUCUGAGAGAUUAACA	0.585 ± 0.031
UAGUGAGACACCUACUCUGAGAGAUUAACA	0.399 ± 0.03
UAGUGUGUCACCUUCUCUGAGUGAUUAUCA	0.00944 ± 0.0044
AUCACUGUCUGCUUCUCUGAGAGAUUAACA	0.74 ± 0.042
UAGUGAGUCAGCCUUCUCUGAGAGAUUAACA	0.176 ± 0.02
AUGUCUGUCACCUUCUCUGAGAGAUUAACA	0.604 ± 0.024
UAGUGUGUCAGCUUCUCUGAGAGAUUAACA	0.561 ± 0.032
UAGAGUGUCAGCUUCUCUGAGAGAUUAACA	0.772 ± 0.044

Sequence	pre-steady-state target cleavage rate
UUACACUGUCACCUUCUCUGAGAGAUUAACA	0.769 ± 0.044
AUAACUGUCACCUUCUCUGAGAGAUUAACA	0.675 ± 0.03
AUACACUGUCACCUUCUCUGAGAGAUUAACA	0.752 ± 0.05
UAGUGAGUCUCCUUCUCUGAGAGAUUUACA	0.0124 ± 0.0051
AACACUGUCACCUUCUCUGAGAGAUAUUGA	0.0742 ± 0.021
AUCUCUGUCACCUUCUCUGAGAGAUUAACA	0.713 ± 0.032
UAGUGACUCACCUUCUCUGUGACAUUAACA	0.0765 ± 0.0076
UAGUCUGUCACCAUCUCUGAGAGAUUAUGA	0.021 ± 0.0082
UAGUGACACACCUUCACUGAGAGAAUAACA	0.0335 ± 0.0091
UAGACUGUGCACCUUCUCUGAGAGAUUAACA	0.651 ± 0.048
UAGUGACUCACGAUCUCUGAGAGAUUAACA	0.00958 ± 0.0018
UUGACUGUCACCAUCUCUGAGAGAUUAACA	0.756 ± 0.044
UACAGUGUCACCUUCUCUGAGAGAUUAACA	0.663 ± 0.034
UAGACUGUCAGCUUCUCUGAGAGUUUAACA	0.0686 ± 0.011
UAGUGACAGUGUUUCUCUGAGAGAUUAACA	0.00493 ± 0.0019
UAGUGUCUCAGCUUCUCUGAGAGAUUAACA	0.437 ± 0.031
UUCACUGUCACCAUUCUCUGAGAGAUUAACA	0.725 ± 0.029
UAGUCUGUCACCUUCUCUGAGUGAUUUACA	0.0221 ± 0.0058
UAGUGACACACCUUCUCUGAGUGAAUAACA	0.00377 ± 0.0036
UAGUCUGUCACCAUCUCUGAGAGAUUAAGA	0.0769 ± 0.013
UAGUGACUCACCUUGUCUGUGAGAUUAACA	0.0416 ± 0.0061
AUCACGUGUCACCUUCUCUGAGAGAUUAACA	0.63 ± 0.03
UAGUCUCGUCACCUUCUCUGAGAGAUUAACA	0.571 ± 0.025

Sequence	pre-steady-state target cleavage rate
UAGACUUCACCUUCUCUGAGAGAUUAACA	0.576 ± 0.04
GUCACUGUCACCUUCUCUGAGAGAUUAACA	0.763 ± 0.04
AUCACUGUCACCAUCUCUGAGAGAUAAACA	0.31 ± 0.03
UAGUGAGUCAGCUUCUCUGAGAGAAUAACA	0.199 ± 0.032
UAGACUGUCACCUUUCUGAGAGAUUAACA	0.5 ± 0.033
UAGUGUGUCACCUUCUCUGAAGAGAUUAACA	0.00762 ± 0.0051
UAGACUGUCACUCUUCUCUGAGAGAUUAACA	0.457 ± 0.032
UACACCUGUCACCUUCUCUGAGAGAUUAACA	0.79 ± 0.051
UAGUCUGUCACCUUCUCUGAGAGAAAUACA	0.0823 ± 0.015
AUCACUGACACCUUCUCUGAGAGUUUAACA	0.644 ± 0.16
UAGACUGUCGACCUUCUCUGAGAGAUUAACA	0.121 ± 0.013
UAGUGUGUCGACCUUCUCUGAGAGAUUAACA	0.155 ± 0.017
AUCACUGUAACCUUCUCUGAGAGAUUAACA	0.651 ± 0.03
UAGUGUGUCACCAUCUCUGACAGAUUAACA	0.222 ± 0.021
AUCACUGUACACCUUCUCUGAGAGAUUAACA	0.8 ± 0.055
UACCUGUCACCUUCUCUGAGAGAUUAACA	0.773 ± 0.051
UAGACUGCACCUUCUCUGAGAGAUUAACA	0.698 ± 0.046
UUCACUGUCACCUUCUCUGAGAGAAUUAACA	0.641 ± 0.098
UAGUCGUCACCUUCUCUGAGAGAUUAACA	0.7 ± 0.049
UAGUGAGUCACCUUCACUCAGAGAUUAACA	0.0317 ± 0.0057
UAGUGACAGCCCUUCUCUGAGAGAUUAACA	0.184 ± 0.019
AUCACCGUCACCUUCUCUGAGAGAUUAACA	0.67 ± 0.026
UUCACCUGUCACCUUCUCUGAGAGAUUAACA	0.73 ± 0.033
